# Measurements as given in PubChem BioAssay.
# Values joined by “and” are separate entries in the source; they are usually repeats but may differ in a detail not shown here. Equal entries are not always repeated. Active and inactive are the calls of the source.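 How the source made its calls, unless noted: active means compounds whose cell count with miR-34 switched on is under 0.7 times the count with it off; inactive means the rest.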
# Key:
# [1] = viability loss with induced miR-34 in A549 – imaging, A549 dox-inducible miR-34, nuclei and caspase counts, primary screen (AID 1347080); settings: A549 miR-34 inducible, Hoechst nuclei count, 48 h
# [2] = MELAS cybrid and Rieske KO viability enhancers – cell-based, MELAS cybrids, Rieske KO mouse fibroblasts, CellTiter-Glo, primary screen (AID 1508586;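 active means mean z-score across replicates of 1.96 or higher in either the MELAS or the Rieske mutant cell line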;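 further: z relative to plate mean and SD of compound and empty wells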); settings: low glucose
# [3] = molecular target: NAD(+) hydrolase SARM1 (Homo sapiens) (UniProt Q6SZW1); test: blocking NAD cleavage by SARM1 SAM-TIR – cell lysate, NAD-Glo luminescence (AID 1508614;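 active means compound whose remaining NAD level is above about 45 nM, limit read from the data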); settings: SAM-TIR HEK293T lysate NADase, at 1 µM, stronger effect = higher value
# NAD(+) hydrolase SARM1 (Homo sapiens), sequence (Q6SZW1 whole entry, looked up, the tested form may be a part): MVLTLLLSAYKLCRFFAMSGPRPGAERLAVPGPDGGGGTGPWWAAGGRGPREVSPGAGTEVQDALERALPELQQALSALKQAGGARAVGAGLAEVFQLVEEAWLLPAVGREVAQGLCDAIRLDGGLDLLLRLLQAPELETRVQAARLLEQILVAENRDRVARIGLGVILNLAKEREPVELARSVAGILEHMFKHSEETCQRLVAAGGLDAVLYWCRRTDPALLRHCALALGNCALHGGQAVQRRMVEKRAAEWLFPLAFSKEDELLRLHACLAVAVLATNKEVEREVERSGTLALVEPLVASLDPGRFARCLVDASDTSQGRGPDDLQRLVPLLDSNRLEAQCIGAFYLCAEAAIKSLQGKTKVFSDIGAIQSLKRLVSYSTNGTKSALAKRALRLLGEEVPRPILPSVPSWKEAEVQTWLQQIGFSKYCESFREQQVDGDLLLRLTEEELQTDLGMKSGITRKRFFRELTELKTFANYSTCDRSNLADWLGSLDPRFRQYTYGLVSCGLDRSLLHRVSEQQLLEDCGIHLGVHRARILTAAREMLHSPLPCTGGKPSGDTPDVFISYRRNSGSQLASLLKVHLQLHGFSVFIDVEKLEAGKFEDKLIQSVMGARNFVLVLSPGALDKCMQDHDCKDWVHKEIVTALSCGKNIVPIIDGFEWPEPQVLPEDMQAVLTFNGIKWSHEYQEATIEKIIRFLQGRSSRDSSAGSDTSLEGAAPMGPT
# [4] = molecular target: Mitogen-activated protein kinase 7 (Homo sapiens) (UniProt Q13164); test: Gal4-ERK5 driven luciferase induction – cell-based, HTS, primary screen (AID 1508626;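 active means luciferase signal above three times the same-plate solvent-only control wells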;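 further: luciferase driven by Gal4-ERK5 fusion binding five Gal4 sites before minimal TATA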); settings: HeLa Gal4-ERK5 transactivation, 18 h, at 5 µM, stronger effect = higher value
# Mitogen-activated protein kinase 7 (Homo sapiens), sequence (Q13164 whole entry, looked up, the tested form may be a part): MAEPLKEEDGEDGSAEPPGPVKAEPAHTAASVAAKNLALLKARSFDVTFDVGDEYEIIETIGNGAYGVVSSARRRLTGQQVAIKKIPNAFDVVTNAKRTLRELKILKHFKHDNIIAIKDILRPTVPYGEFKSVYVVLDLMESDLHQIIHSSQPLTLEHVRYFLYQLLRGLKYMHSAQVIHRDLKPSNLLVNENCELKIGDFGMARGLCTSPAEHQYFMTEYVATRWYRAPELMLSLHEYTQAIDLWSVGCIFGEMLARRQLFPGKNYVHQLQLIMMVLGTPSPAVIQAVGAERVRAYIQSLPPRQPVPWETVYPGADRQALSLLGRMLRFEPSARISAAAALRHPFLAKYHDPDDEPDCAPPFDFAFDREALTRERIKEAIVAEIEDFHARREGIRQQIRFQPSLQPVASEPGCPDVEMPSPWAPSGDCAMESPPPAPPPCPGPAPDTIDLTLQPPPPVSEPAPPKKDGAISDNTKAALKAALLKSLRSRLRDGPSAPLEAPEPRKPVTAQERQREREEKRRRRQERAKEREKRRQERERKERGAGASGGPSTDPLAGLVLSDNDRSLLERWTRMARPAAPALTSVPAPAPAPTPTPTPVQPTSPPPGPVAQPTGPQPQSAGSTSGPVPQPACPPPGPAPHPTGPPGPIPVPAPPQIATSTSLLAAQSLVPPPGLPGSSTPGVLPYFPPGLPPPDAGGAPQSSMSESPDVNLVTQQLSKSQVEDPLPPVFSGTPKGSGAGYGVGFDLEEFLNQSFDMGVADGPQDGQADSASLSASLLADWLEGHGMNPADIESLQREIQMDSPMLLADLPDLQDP
# [5] = galactose survival enhancers in mitochondrial complex I cybrids – cell-based, galactose medium, ATP luminescence, primary screen (AID 1645843;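 active means z-score of at least 1.8 in each of two replicates, scored against plate mean and spread of sample wells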;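 further: positive z means more ATP and so rescue of galactose-driven cybrid death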); settings: complex I mutant cybrid cells, 72 h, stronger effect = higher value
# [6] = stronger effect = lower value, cell number ratio, induced over uninduced
# [7] = measured here: relative caspase fold change +Dox/-Dox
# [8] = measured here: total cells with miR-34 induction, stronger effect = lower value
# [9] = measured here: total cells without miR-34 induction
# [10] = MELAS cybrid survival, CellTiter-Glo 48 h, stronger effect = higher value
# [11] = Rieske KO mouse fibroblast survival, CellTiter-Glo 72 h
SMILES,"fold change [1, 6]","fold change [1, 7]","cell count [1, 8]","cell count [1, 9]","z-score [2, 10]","z-score [2, 11]",remaining NAD [3],luciferase signal [4],z-score [5]
COc1ccc(C(=O)c2ccccc2O)c(O)c1,0.854 (inactive) and 0.825 (inactive),1.04 and 0.52,8680 and 11300,10200 and 13700,0.849 (inactive),-0.0959,10 nM (inactive),92 AU (inactive),–
Cc1[nH]c(C)c(Cl)c(=O)c1Cl,0.869 (inactive) and 0.865 (inactive),4.77 and 1.49,11500 and 9370,13300 and 10800,-1.24 (inactive),-1.35,10 nM (inactive),48 AU (inactive),0.41 (inactive)
Cc1c(Cl)cccc1Nc1ccccc1C(=O)O,0.957 (inactive) and 1.02 (inactive) and 0.935 (inactive),1 and 0.422 and 1.23,9330 and 8170 and 9290,9750 and 8010 and 9940,-0.324 (inactive) and 0.232 (inactive) and 0.0953 (inactive),-0.0198 and -0.0599 and -0.617,10 nM (inactive),52 AU (inactive),1.29 (inactive)
Cc1ccnc(NS(=O)(=O)c2ccc(N)cc2)n1,0.871 (inactive) and 0.913 (inactive),1.08 and 0.734 and 2.66,8890 and 7940 and 11400,10200 and 8690 and 12500,-0.105 (inactive) and 0.577 (inactive),-0.152 and -0.312,10 nM (inactive),68 AU (inactive),–
COC(=O)N/N=C/c1c[n+]([O-])c2ccccc2[n+]1[O-],0.833 (inactive) and 0.91 (inactive),6.83 and 1.15,10200 and 7650,12300 and 8400,0.937 (inactive) and 0.871 (inactive),0.153 and -0.0791,10 nM (inactive),172 AU (inactive),0.34 (inactive)
CC(C)(Oc1ccc(Cl)cc1)C(=O)O,0.908 (inactive) and 0.929 (inactive) and 0.927 (inactive),1.01 and 0.543 and 0.953,9250 and 7700 and 8560,10200 and 8280 and 9240,-0.232 (inactive) and -0.856 (inactive),-0.207 and -0.151,10 nM (inactive),72 AU (inactive),0.98 (inactive)
CCN(CC)CCOC(=O)C(Cc1cccc2ccccc12)CC1CCCO1 (stereo not given),0.845 (inactive) and 0.836 (inactive),1.23 and 5.94,9000 and 10700,10700 and 12800,0.101 (inactive),-0.0853,10 nM (inactive),36 AU (inactive),–
C[C@H](N)[C@H](O)c1cccc(O)c1,0.936 (inactive) and 0.834 (inactive),1.15 and 3.09,9120 and 10800,9740 and 13000,0.835 (inactive),0.306,10 nM (inactive),40 AU (inactive),–
COc1cccc(OC)c1C(=O)N[C@@H]1C(=O)N2[C@@H]1SC(C)(C)[C@@H]2C(=O)O,0.949 (inactive),0.959,11700,12400,-0.625 (inactive),-0.275,10 nM (inactive),32 AU (inactive),–
O=C(COc1ccc(Cl)cc1)N1CCN(Cc2ccc3c(c2)OCO3)CC1,0.875 (inactive),1.39,8260,9440,0.452 (inactive),0.138,10 nM (inactive),84 AU (inactive),–
CCCCOc1cc(C(=O)NCCN(CC)CC)c2ccccc2n1,0.83 (inactive) and 0.969 (inactive) and 0.813 (inactive),0.865 and 0.646 and 1.83,7720 and 7790 and 10400,9300 and 8040 and 12800,-0.328 (inactive) and -0.63 (inactive),-0.208 and 0.449,10 nM (inactive),40 AU (inactive),–
Cc1cc(=O)[nH]c(=S)[nH]1,0.999 (inactive) and 0.935 (inactive),0.275 and 0.458,8050 and 11700,8060 and 12500,0.105 (inactive),-0.199,10 nM (inactive),100 AU (inactive),–
N=C(N)N,0.954 (inactive) and 0.99 (inactive),0.786 and 0.574,8580 and 8630,9000 and 8720,-0.279 (inactive),-0.172,10 nM (inactive),44 AU (inactive),–
CCN(CCCc1ccccc1)CCCc1ccccc1,0.954 (inactive) and 0.931 (inactive) and 0.904 (inactive),1.55 and 0.42 and 0.729,9190 and 7300 and 10700,9640 and 7840 and 11900,-0.31 (inactive) and -0.215 (inactive),-0.176 and -0.103,10 nM (inactive),48 AU (inactive),–
CCOC(=O)NNc1nncc2ccccc12,0.882 (inactive),0.778,8120,9200,-0.647 (inactive),-0.171,10 nM (inactive),36 AU (inactive),–
CCCCc1nc(Cl)c(CO)n1Cc1ccc(-c2ccccc2-c2nn[nH]n2)cc1,0.884 (inactive) and 0.804 (inactive),0.724 and 6.97,7690 and 9920,8690 and 12300,-0.213 (inactive) and 0.409 (inactive),-0.0146 and 0.701,10 nM (inactive),44 AU (inactive),–
CCN(CC)CCNC(=O)COc1ccc(OC)cc1,0.859 (inactive) and 0.867 (inactive),1.24 and 3.74,9000 and 11100,10500 and 12800,0.396 (inactive),-0.0981,10 nM (inactive),72 AU (inactive),–
